Several values for one entry are separate records, joined by “and”; a condition that tells them apart may be missing. Identical values can stand only once. Records with an inconclusive call do not appear. Activity calls are given as the source filed them. Unless noted, calls come from the whole dose curve; as a rule, active = well fitted inhibition curve with a large enough effect; inconclusive = small, poorly fitted or top-dose-only effect; inactive = flat fitted curve, though single readings scatter.
Columns and labels:
[1] = Drug repurposing screens with cells derived from glioblastoma tumor samples (AID 1345199); settings: GBM patient neurospheres viability, ATP luminescence, 48 h; note: nearly all actives have a fitted effect of over 40% in size; note: potency is the fitted concentration of half-maximal effect; for activity, negative = cell killing: % is set by controls: 0 for no effect and ±100 for the full control effect
Method in brief: (§1)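 Four patient lines of CD133+ GBM neurospheres were screened at several concentrations; hits were retested in those lines plus three slower-growing GBM lines, using 48-hour treatment and ATP-based viability.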

astro = control astrocytes; test: as above; settings: viability, ATP luminescence, 48 h; series mostly up to 45.9 µM
Method in brief: as §1

[2] = molecular target: Nuclear receptor subfamily 1 group I member 2 (Rattus norvegicus) (UniProt Q9R1A7); test: qHTS assay for small molecule activators of the rat pregnane X receptor (rPXR) signaling pathway (AID 651751; call rule not given here; note: 0% is about no effect); settings: rPXR reporter cells, luciferase (One-Glo), 24 h
Nuclear receptor subfamily 1 group I member 2 (Rattus norvegicus), sequence (Q9R1A7 whole entry, looked up): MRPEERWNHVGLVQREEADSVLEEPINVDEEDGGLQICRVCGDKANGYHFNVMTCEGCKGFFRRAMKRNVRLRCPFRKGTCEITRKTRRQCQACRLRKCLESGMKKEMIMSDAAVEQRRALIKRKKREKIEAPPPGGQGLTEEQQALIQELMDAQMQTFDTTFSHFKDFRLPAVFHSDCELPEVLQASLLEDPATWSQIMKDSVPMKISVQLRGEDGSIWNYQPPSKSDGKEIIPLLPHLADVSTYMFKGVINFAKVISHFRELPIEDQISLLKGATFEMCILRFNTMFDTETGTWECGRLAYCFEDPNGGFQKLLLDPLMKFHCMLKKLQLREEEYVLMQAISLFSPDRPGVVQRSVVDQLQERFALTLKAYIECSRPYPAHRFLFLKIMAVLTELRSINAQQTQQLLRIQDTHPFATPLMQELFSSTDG

[3] = qHTS assay for small molecule activators of the human pregnane X receptor (PXR) signaling pathway (AID 720659; call rule not given here; note: 0% is about no effect); settings: DPX-2 HepG2 CYP3A4-luciferase, 24 h; series mostly up to 92.3 µM
[4] = at 45.9 µM (top of the series), tumour line B
[5] = at 45.9 µM (top of the series), tumour line D
[6] = at 46.1 µM (top of the series), tumour line C
[7] = at 46 µM (top of the series), tumour line A

O=C1CCC(c2ccccc2)(C2CCN(Cc3ccccc3)CC2)C(=O)N1 (stereo unspecified)
active: Potency ([1]; tumour line A) 11.2 µM
inactive: activity, negative = cell killing [1, 4] -26.8% | activity, negative = cell killing [1, 5] -22.6% | activity, negative = cell killing [1, 6] -22.6% | Potency (astro)

Cn1c(O)c(N=NC(N)=S)c2ccccc21
active: Potency ([1]; tumour line A) 31.6 µM
inactive: activity, negative = cell killing [1, 4] -22.4% | activity, negative = cell killing [1, 5] -18.5% | activity, negative = cell killing [1, 6] -19.8% | Potency (astro)

CC1(C)[C@H]2CC[C@]1(C)[C@H](O)C2
inactive: activity, negative = cell killing [1, 4] -3.63% | activity, negative = cell killing [1, 5] -3.69% | activity, negative = cell killing [1, 7] -22.7% | activity, negative = cell killing [1, 6] -20.6% | Potency (astro)

H-RKDVY-OH
inactive: activity, negative = cell killing [1, 4] -2.29% | activity, negative = cell killing [1, 5] 4.86% | activity, negative = cell killing [1, 7] -6.05% | activity, negative = cell killing [1, 6] -18.9% | Potency (astro)

Cc1cc(C(=O)NCCc2ccc(S(=O)(=O)NC(=O)NN3CCCCCC3)cc2)no1
inactive: activity, negative = cell killing [1, 4] -15.9% | activity, negative = cell killing [1, 5] -13.6% | activity, negative = cell killing [1, 7] -31.1% | activity, negative = cell killing [1, 6] -10.9% | Potency (astro)

C[C@@H]1O[C@@H](OC[C@H]2O[C@@H](Oc3c(-c4ccc(OCCO)c(OCCO)c4)oc4cc(OCCO)cc(O)c4c3=O)[C@H](O)[C@@H](O)[C@@H]2O)[C@H](O)[C@H](O)[C@H]1O
inactive: activity, negative = cell killing [1, 4] -5.23% | activity, negative = cell killing [1, 5] -14.3% | activity, negative = cell killing [1, 7] -13.8% | activity, negative = cell killing [1, 6] -13.8% | Potency (astro)

COc1ccc(/C=C/C(=O)OCCC(C)C)cc1
inactive: activity, negative = cell killing [1, 4] 1.41% | activity, negative = cell killing [1, 5] -11.4% | activity, negative = cell killing [1, 7] 4.4% | activity, negative = cell killing [1, 6] -1.14% | Potency (astro)

COC(=O)[C@H]1[C@H]2C[C@@H]3c4[nH]c5cc(OC)ccc5c4CCN3C[C@H]2C[C@H](OC)[C@@H]1OC
active: Potency ([1]; tumour line A) 11.2 µM
inactive: activity, negative = cell killing [1, 4] -8.25% | activity, negative = cell killing [1, 5] -1.56% | activity, negative = cell killing [1, 6] -6.43% | Potency (astro)

CCCCCc1ccc(C)cc1O
inactive: activity, negative = cell killing [1, 4] -7.13% | activity, negative = cell killing [1, 5] 3.04% | activity, negative = cell killing [1, 7] -24.1% | activity, negative = cell killing [1, 6] -11.1% | Potency (astro)

C/C=C/C=C/C(=O)O
inactive: activity, negative = cell killing [1, 4] 2.26% | activity, negative = cell killing [1, 5] -15.1% | activity, negative = cell killing [1, 7] -7.83% | activity, negative = cell killing [1, 6] -7.57% | Potency (astro)

CCCC(=O)O
inactive: activity, negative = cell killing [1, 4] -1.41% | activity, negative = cell killing [1, 5] -13.2% | activity, negative = cell killing [1, 7] -10.6% | activity, negative = cell killing [1, 6] -26.8% | Potency (astro)

O=C1c2ccccc2CN2C(=O)c3ccccc3CN12
inactive: activity, negative = cell killing [1, 4] -20.4% | activity, negative = cell killing [1, 5] -5.7% | activity, negative = cell killing [1, 7] -23.1% | activity, negative = cell killing [1, 6] -20% | Potency (astro)

O=[n+]1ccn([O-])c2ccccc21
inactive: activity, negative = cell killing [1, 4] -6.39% | activity, negative = cell killing [1, 5] -13.6% | activity, negative = cell killing [1, 7] -22.5% | activity, negative = cell killing [1, 6] -17% | Potency (astro)

CCCCCCCCCCCCOCCCN
inactive: activity, negative = cell killing [1, 4] -9.11% | activity, negative = cell killing [1, 5] 2.93% | activity, negative = cell killing [1, 7] -39.4% | activity, negative = cell killing [1, 6] -14.6% | Potency (astro)

CCN1C(=O)NC(c2ccccc2)C1=O (stereo unspecified)
inactive: activity, negative = cell killing ([1]; at 20 µM (top of the series), tumour line C) -11.1% | activity, negative = cell killing ([1]; at 21.2 µM (top of the series), tumour line B) -3.29% | activity, negative = cell killing ([1]; at 21.2 µM (top of the series), tumour line D) -11.8% | activity, negative = cell killing ([1]; at 21.3 µM (top of the series), tumour line A) -9.7% | Potency (astro)

C=CC(=O)O
inactive: activity, negative = cell killing [1, 4] -8.62% | activity, negative = cell killing [1, 5] -6.79% | activity, negative = cell killing [1, 7] -25.8% | activity, negative = cell killing [1, 6] -0.506% | Potency (astro)

CC(C)[C@@H]1CC[C@@H](C)C[C@H]1OC(=O)c1ccccc1O
inactive: activity, negative = cell killing [1, 4] -16.3% | activity, negative = cell killing [1, 5] -12.7% | activity, negative = cell killing [1, 7] -21.2% | activity, negative = cell killing [1, 6] -34.9% | Potency (astro)

CN1C(=O)C[C@@H](C(=O)N[C@@H](Cc2cnc[nH]2)C(=O)N2CCC[C@H]2C(N)=O)NC1=O
inactive: activity, negative = cell killing [1, 4] -7.31% | activity, negative = cell killing [1, 5] -5.42% | activity, negative = cell killing [1, 7] -26.4% | activity, negative = cell killing [1, 6] -16.9% | Potency (astro)

CC(C)O
inactive: activity, negative = cell killing [1, 4] -6.9% | activity, negative = cell killing [1, 5] -24.5% | activity, negative = cell killing [1, 7] -15.4% | activity, negative = cell killing [1, 6] -14.2% | Potency (astro) | max response [2] -7.02% | outcome [3]

C[C@]12CC[C@@H]3c4ccc(O)cc4CC[C@H]3[C@@H]1CC[C@@H]2OP(=O)(O)O
inactive: activity, negative = cell killing [1, 4] -7.23% | activity, negative = cell killing [1, 5] -13% | activity, negative = cell killing [1, 7] -23.9% | activity, negative = cell killing [1, 6] 22.6% | Potency (astro)

C[C@H](CCC(=O)O)[C@H]1CC[C@H]2[C@@H]3[C@H](O)C[C@@H]4C[C@H](O)CC[C@]4(C)[C@H]3C[C@H](O)[C@]12C
inactive: activity, negative = cell killing [1, 4] -1.15% | activity, negative = cell killing [1, 5] 1.82% | activity, negative = cell killing [1, 7] -16.5% | activity, negative = cell killing [1, 6] -12.6% | Potency (astro) | max response [2] -1% | outcome [3]

COC(=O)c1ccccc1O
inactive: activity, negative = cell killing [1, 4] -5.99% | activity, negative = cell killing [1, 5] -6.33% | activity, negative = cell killing [1, 7] -21.5% | activity, negative = cell killing [1, 6] 12.1% | Potency (astro) | max response [2] -2.2% and 1.51%

c1ccc2ccccc2c1
inactive: activity, negative = cell killing [1, 4] -9.97% | activity, negative = cell killing [1, 5] 9.45% | activity, negative = cell killing [1, 7] -4.53% | activity, negative = cell killing [1, 6] -18.3% | Potency (astro) | max response [2] -1.58% and 3.23%

CC(=O)N[C@@H]1C(O[C@H]2O[C@H](C(=O)O)C(O)[C@H](O)[C@H]2O)[C@H](O)[C@@H](CO)O[C@H]1O[C@@H]1C(C(=O)O)O[C@@H](O[C@H]2[C@H](O)[C@@H](CO)OC(O)[C@@H]2NC(C)=O)[C@H](O)[C@H]1O (stereo partly specified)
inactive: activity, negative = cell killing [1, 4] -6.99% | activity, negative = cell killing [1, 5] -9.84% | activity, negative = cell killing [1, 7] -10.4% | activity, negative = cell killing [1, 6] -7.36% | Potency (astro)

Reference: PubChem BioAssay (NCATS)
